# Dicer inh: inhibitors of human Dicer processing of pre-microRNA | actives 6% (n = 47,000) | cat-ELCCA pre-miR-21 Dicer processing, chemiluminescence; active compounds read high | z-score at 25 µM; in the data active = z-score above about 3, passing the limit was not always enough;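 also: plate controls were vehicle for no effect and no enzyme for full effect; higher signal means more uncleaved substrate so more Dicer inhibition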
# Target sequence (Q9UPY3 whole entry, looked up): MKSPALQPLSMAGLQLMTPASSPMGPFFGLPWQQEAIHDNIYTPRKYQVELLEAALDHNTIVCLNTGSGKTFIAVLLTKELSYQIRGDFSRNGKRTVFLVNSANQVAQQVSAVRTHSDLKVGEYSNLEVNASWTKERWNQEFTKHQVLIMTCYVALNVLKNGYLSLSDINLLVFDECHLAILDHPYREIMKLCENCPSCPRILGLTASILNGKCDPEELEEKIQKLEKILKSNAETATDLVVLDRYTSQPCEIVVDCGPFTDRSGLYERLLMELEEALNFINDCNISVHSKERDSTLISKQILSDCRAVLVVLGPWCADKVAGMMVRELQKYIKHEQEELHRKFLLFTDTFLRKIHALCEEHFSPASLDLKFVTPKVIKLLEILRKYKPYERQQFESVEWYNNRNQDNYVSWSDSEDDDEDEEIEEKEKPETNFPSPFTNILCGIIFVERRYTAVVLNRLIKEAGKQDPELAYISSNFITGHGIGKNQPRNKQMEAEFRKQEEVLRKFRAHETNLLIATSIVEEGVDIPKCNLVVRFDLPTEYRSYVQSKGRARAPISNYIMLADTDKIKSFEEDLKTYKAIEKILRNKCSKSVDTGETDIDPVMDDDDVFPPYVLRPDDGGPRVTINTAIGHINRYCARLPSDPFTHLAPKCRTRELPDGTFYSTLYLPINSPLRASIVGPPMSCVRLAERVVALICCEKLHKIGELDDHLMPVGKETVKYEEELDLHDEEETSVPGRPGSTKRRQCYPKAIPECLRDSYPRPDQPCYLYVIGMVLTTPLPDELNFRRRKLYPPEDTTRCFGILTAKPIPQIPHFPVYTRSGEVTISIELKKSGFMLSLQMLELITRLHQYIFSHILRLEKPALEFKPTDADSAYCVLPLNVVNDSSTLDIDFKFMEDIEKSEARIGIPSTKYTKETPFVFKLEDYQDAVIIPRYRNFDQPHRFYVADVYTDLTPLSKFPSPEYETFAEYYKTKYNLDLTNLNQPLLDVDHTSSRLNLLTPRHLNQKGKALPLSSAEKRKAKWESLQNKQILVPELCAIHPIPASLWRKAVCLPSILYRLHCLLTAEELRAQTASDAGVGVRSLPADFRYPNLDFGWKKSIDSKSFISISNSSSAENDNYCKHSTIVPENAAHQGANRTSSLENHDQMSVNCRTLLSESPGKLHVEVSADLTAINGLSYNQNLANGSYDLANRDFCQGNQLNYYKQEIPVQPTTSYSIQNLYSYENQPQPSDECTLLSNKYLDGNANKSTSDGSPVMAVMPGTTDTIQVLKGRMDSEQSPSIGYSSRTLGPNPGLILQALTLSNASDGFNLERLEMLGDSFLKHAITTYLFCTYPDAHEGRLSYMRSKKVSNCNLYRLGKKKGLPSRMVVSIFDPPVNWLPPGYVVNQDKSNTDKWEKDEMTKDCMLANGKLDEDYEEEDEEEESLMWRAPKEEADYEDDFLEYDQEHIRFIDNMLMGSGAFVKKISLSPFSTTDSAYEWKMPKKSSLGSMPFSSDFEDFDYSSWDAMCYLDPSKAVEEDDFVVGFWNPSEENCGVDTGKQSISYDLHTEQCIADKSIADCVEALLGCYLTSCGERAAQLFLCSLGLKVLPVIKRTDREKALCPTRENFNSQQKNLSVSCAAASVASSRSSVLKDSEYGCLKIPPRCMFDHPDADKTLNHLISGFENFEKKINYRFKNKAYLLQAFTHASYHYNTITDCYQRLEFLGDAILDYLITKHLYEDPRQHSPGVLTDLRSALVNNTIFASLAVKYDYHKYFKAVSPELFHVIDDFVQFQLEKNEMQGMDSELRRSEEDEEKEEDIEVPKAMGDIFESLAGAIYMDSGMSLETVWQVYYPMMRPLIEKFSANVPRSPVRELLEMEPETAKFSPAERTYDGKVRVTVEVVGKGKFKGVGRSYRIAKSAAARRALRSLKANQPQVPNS
# The depositor's hits bear a star. This excerpt belongs to a sample that is enriched for hits.
SMILES,Dicer inh
O=C(CSc1nc(-c2ccco2)cc(C(F)(F)F)n1)N1CCN(c2cccc(Cl)c2)CC1,0.7
N#Cc1nc(COc2ccccc2F)oc1NCc1cccnc1,1.6
CC(=N\Nc1c(Cl)cc(Cl)cc1Cl)/C(=N\O)C(=O)Nc1ccccc1,3*
O=C(O)CSc1cc(C(F)(F)F)nc2ccccc12,43
Nc1ncnc(Nc2ccc(Oc3ccc(Cl)cc3)cc2)n1,-0.35
CNC[C@H](O)c1cccc(O)c1,-0.43
COc1ccc(NC(=O)CCC(=O)O)cc1OC,3.7*
O=C(Nc1ccc(F)cc1F)c1cccs1,6.4*
CC(=O)NNC(=S)Nc1cccc(F)c1,-1.2
CCCOC(=O)C1=C(C)NC2=C(C(=O)CC(C)(C)C2)C1c1ccc(SC)cc1 (stereo not drawn),1.6
S=c1[nH]nc(CSc2nc(-c3ccccc3)cn2-c2ccccc2)n1-c1ccccc1,0.02
CC(=O)Oc1ccc(C2C(C(=O)OCC(C)C)=C(C)NC3=C2C(=O)CC(c2cccs2)C3)cc1 (stereo not drawn),0.7
CNC(=S)NNC(=O)CN1C(=O)CSc2ccc(C(F)(F)F)cc21,-0.71
CC1(C)CC(=O)C=C(NCCCn2ccnc2)C1,-0.56
CC(C)Sc1sc(C#N)c2c1C(=O)CC(C)(C)C2,-0.03
CSc1ccc(C2C3=C(CC(C)(C)CC3=O)Nc3cc4c(cc32)OCO4)cc1 (stereo not drawn),5.1*
c1ccc(C2CN(Cc3ccco3)C(c3ccccc3)O2)cc1 (stereo not drawn),3.5*
Cc1nc2c(-c3ccccc3)c(C)[nH]n2c(=O)c1Cc1ccc(Cl)cc1,0.44
COc1oc(-c2ccc(C)cc2)nc1C(F)(F)F,4.3*
Cc1cc(C)cc(N2CCn3c2nc2c3c(=O)n(CC(=O)O)c(=O)n2C)c1,-0.38
CC(C)OC(=O)c1cccc(C(=O)O)n1,1.6
CSc1nc2c(Cl)cccc2c2c1c(=O)n(Cc1ccc(Cl)cc1)n2C,0.65
CN(C)/C=C/C(=O)c1ccc2ccccc2c1,0.8
CCOC(=O)c1c(NC(=O)Cc2nn(C)c(=O)c3ccccc23)sc(C)c1C,0.68
O=C(Nc1ccc(Cl)cc1)c1cnc(NC2CCCCC2)cc1C(F)(F)F,0.47
SMILES,Dicer inh
C/C(=N\NC1=NCCN1)c1ccc(Br)cc1,-0.75
O=C(c1nn2c(c1Cl)NC(c1cccs1)CC2C(F)(F)F)N1CCCc2ccccc21 (stereo not drawn),2.8
Fc1ccc(OCc2nnc3n2N=C(c2ccc(Br)cc2)CS3)cc1,-1
COc1cccc2c1OC(CCSC)N1N=C(c3cc(Cl)ccc3O)CC21 (stereo not drawn),0.51
COc1ccc2c(c1)CCC(C(C)=O)C2=O (stereo not drawn),-0.92
CC1c2ccsc2CCN1C(=S)NC(=O)c1ccc(Cl)cc1 (stereo not drawn),0
O=C(Oc1cccc2cccnc12)c1ccccc1,-0.08
OC(COc1ccc(C(F)(F)F)cn1)CSc1ccc(C(F)(F)F)cn1 (stereo not drawn),0.3
COc1cc2nc3c4ccccc4n(C(C)C)c3nc2cc1OC,3.4*
C=C(C)c1cccc(C(C)(C)NC(=O)NCCc2ccc(S(N)(=O)=O)cc2)c1,3.9*
COc1cccc(OC)c1OC(=O)NC(=O)c1c(OC)ccc([N+](=O)[O-])c1OC,-0.13
S=C(NNc1ccccc1)Nc1c(Cl)cccc1Cl,-2.6
CN(C)/C=C(\C#N)S(=O)(=O)c1cccs1,-1.8
CC(C)(CO)NC(=S)Nc1ccc(F)c(Cl)c1,-0.58
Cc1cc(Oc2ccnc3cc(Cl)ccc23)ccc1Cl,29*
CCCCCSc1nnc2c(n1)OC=Nc1ccccc1-2,3
N#Cc1c(-c2ccccc2Cl)c2c([nH]c1=O)-c1ccccc1CC2,-0.58
O=C(CN1C2=NCCCN2c2ccccc21)c1ccco1,1.2
CSc1ccc([N+](=O)[O-])cc1C(C)=O,-0.35
CCOC(=O)c1cc(NC(=O)c2ccc(C(C)(C)C)cc2)c(=O)n2c1oc1ccccc12,-0.74
Cn1nc(C(F)(F)F)c(-c2ccccc2)c1/N=C/c1ccc[nH]1,-0.55
Cc1ccc2ncnc(NCc3ccco3)c2c1,4.5*
Cc1ccc(C(=O)C2C(=O)c3ccccc3C2=O)cc1,0.21
N#Cc1c(N2C(=O)C3CC=C(Cl)CC3C2=O)sc2c1CCCC2 (stereo not drawn),1.3
O=C(Nc1ccc(Cl)cc1Cl)N1CCCC1c1cccnc1 (stereo not drawn),-0.99
